# Measurements: the supplement of paper PMC6555819
# Experiments:
# Experiment in all cases: PBM binding z-score (relative to random genomic background probes); higher = stronger binding; sequences stand for … in GC…GCGATTGACAGCGTAGAATGAAGG
# [1] = tested on: FXR:RXRa (NR concentration 270 nM, RXRa partner concentration 90 nM)
# Method in brief: (§1)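 Regression normalization was applied to scanned fluorescence from custom Agilent 4×180K protein-binding microarrays. Before scanning, arrays were incubated 1 h with ligand-free nuclear receptor dimers, and binding was detected with antibodies against each partner (one per run). Binding z-scores use the random background probes as reference.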
# [2] = tested on: LXRa:RXRa (NR concentration 270 nM, RXRa partner concentration 90 nM)
# Method in brief: as §1
# [3] = tested on: LXRa homodimer (NR concentration 270 nM)
# Method in brief: as §1
# [4] = tested on: LXRb:RXRa (NR concentration 270 nM, RXRa partner concentration 90 nM)
# Method in brief: as §1
# [5] = tested on: LXRb homodimer (NR concentration 270 nM)
# Method in brief: as §1
# [6] = tested on: PPARa:RXRa (NR concentration 270 nM, RXRa partner concentration 90 nM)
# Method in brief: as §1
# [7] = tested on: PPARg:RXRa (NR concentration 180 nM, RXRa partner concentration 90 nM)
# Method in brief: as §1
# [8] = tested on: PPARg:RXRa 270nM:90nM, anti-RXR (NR concentration 270 nM, RXRa partner concentration 90 nM)
# Method in brief: as §1
# [9] = tested on: PPARg:RXRa 30nM:10nM, anti-RXR (NR concentration 30 nM, RXRa partner concentration 10 nM)
# Method in brief: as §1
# [10] = tested on: PPARg:RXRa 90nM:30nM, anti-RXR (NR concentration 90 nM, RXRa partner concentration 30 nM)
# Method in brief: as §1
Sequence,PBM binding z-score [1],PBM binding z-score [2],PBM binding z-score [3],PBM binding z-score [4],PBM binding z-score [5],PBM binding z-score [6],PBM binding z-score [7],PBM binding z-score [8],PBM binding z-score [9],PBM binding z-score [10]
AGAATGAGTTTAAGATCAGGGAAACAGAATACAT,-0.0291,-0.0527,-0.102,-0.0907,-0.243,-0.0432,0.814,-0.0778,0.203,0.0165
TCTTGTAGATCAGCACGTTAAGAAAGCTGGCCAA,0.121,0.0301,-0.232,-0.0159,-0.411,0.18,-0.291,0.766,2.47,1.43
CCTGGTTGGTCAAGGTCACACACGCTATAGGTAC,4.28,4.07,2.43,3.92,1.12,4.3,2.92,3.15,1.15,2.22
CGAACTAGGTCATTCAGGACAGTGAATACATTGA,4.37,2.73,0.67,2.11,0.253,4.49,7.24,6,3.42,5.66
CAAACTAGGTCAAAGGCCAAAGTCGAGCCAACCA,5.15,3.93,0.637,3.08,-0.153,6.63,11.3,9.98,9.75,10.9
CAAACAAGGTCAAGAGGTCAAAGTCCGCTTCCCG,–,–,7.29,–,2.87,–,8.71,8.05,6.08,7.7
GCGACTGGGGCAAAGCAGATTACCATAAGGTTGG,-0.443,-0.606,-0.499,-0.352,-0.97,0.454,1.36,0.951,0.202,0.481
TCTTGTAGATCAAATGTTAAGAAAGCCGAAGCCT,0.704,0.517,-0.184,0.216,0.123,1.15,1.12,3.42,3.84,3.61
CCGAGTAGGTTATGGTGCATTCAGGCAACGGTGA,0.234,0.34,0.363,0.361,0.234,1.52,2.04,3.55,1.15,3.04
AGTCAAAGTTGACTAGGTAACGTAAGATTCAGCT,-0.527,-0.187,-0.527,-0.137,-0.608,1.41,2.01,2.7,0.453,1.91
CAAACAAGGTCAAGGTCAAAGTCGGTTTGTGCCA,–,–,4.84,–,2.25,6.38,7.93,7.31,4.7,6.55
TCTTGTAGATCAACAGGCGGTTAAGAAAGATCGA,0.118,0.174,-0.388,0.205,-0.307,0.615,-0.161,1.12,2.44,1.81
CGTCCAAGGTAAGCAGGTCAGTGAAAGCGACGTG,0.187,-0.0922,-0.204,0.018,-1.12,1.25,0.208,0.427,-0.743,-0.154
ATCGAAATGTCGAAGGTGAGTATACCCACCCGAA,-0.36,-0.333,-0.285,-0.254,-0.151,0.29,0.913,0.538,0.133,0.522
GCTCGGAGGACGAGGTCAGAGCTTTGTCCGTAGA,1.88,1.6,-0.0578,1.38,-1.38,2.9,0.449,1.04,-0.495,0.269
CGAACTAGGTCATTGACGGGACAGTGAATAGTAA,4.27,2.52,0.242,1.81,-0.0446,4.64,7.48,6.38,3.39,5.82
GCTGCTAGGTCCGGTTGGTCAGCTAACGGGTACG,-0.467,-0.521,-0.707,-1.05,-0.916,-0.619,-0.571,-0.342,-0.72,-0.851
ACTTACGGGACAACGAGGTTATAGCACGCGTATA,0.442,0.645,0.447,0.958,0.473,1.08,1.01,0.442,0.295,0.32
